This passage reports binding signal results from publication PMC7862700, “An all-to-all approach to the identification of sequence-specific readers for epigenetic DNA modifications on cytosine”.

Holding throughout (test): DAPPL (digital affinity profiling via proximity ligation, sequencing); 10 mM Tris-HCl pH 7.5, 50 mM NaCl, 1 mM DTT, 4% glycerol, room temperature, 30 min; GST-TFs on glutathione beads, 16-mer random dsDNA library, 0.1% formaldehyde crosslink after washing; high values mean tight binding
The target of one assay is T1, FLI1 (Homo sapiens, UniProt Q01543 1-452).
T1 sequence: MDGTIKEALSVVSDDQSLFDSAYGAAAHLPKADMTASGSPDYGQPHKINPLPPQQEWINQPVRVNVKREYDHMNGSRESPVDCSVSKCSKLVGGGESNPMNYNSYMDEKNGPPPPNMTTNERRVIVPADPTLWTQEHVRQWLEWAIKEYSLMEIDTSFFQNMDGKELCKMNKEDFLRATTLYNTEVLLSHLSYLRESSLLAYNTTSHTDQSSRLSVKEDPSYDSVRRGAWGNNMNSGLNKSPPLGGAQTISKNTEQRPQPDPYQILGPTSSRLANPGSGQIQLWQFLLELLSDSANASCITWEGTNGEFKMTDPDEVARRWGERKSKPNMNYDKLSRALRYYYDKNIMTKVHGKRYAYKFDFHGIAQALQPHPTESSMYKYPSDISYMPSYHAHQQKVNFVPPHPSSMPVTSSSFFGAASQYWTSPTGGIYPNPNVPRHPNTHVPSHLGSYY
The following applies: protein: recombinant; tags: N-terminal GST; dsDNA, one strand shown. A digest of the protocol: (§1)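 Pools were built from human transcription factors expressed in yeast as GST fusions, captured on glutathione beads and DNA-barcoded, along with a tag-only sample. Incubation with 200 nmole of a 16-mer random double-stranded DNA library lasted 30 min at room temperature in Tris/NaCl/DTT/glycerol buffer, and was followed by washing, 0.1% formaldehyde crosslinking, proximity ligation, PCR amplification and Illumina NextSeq500 sequencing. Binding signal is the quotient of each hexamer's read frequency for a factor and its frequency for the tag-only sample.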

In the next assay the target is T2, ELK1 (Homo sapiens, UniProt P19419 1-428).
T2 sequence: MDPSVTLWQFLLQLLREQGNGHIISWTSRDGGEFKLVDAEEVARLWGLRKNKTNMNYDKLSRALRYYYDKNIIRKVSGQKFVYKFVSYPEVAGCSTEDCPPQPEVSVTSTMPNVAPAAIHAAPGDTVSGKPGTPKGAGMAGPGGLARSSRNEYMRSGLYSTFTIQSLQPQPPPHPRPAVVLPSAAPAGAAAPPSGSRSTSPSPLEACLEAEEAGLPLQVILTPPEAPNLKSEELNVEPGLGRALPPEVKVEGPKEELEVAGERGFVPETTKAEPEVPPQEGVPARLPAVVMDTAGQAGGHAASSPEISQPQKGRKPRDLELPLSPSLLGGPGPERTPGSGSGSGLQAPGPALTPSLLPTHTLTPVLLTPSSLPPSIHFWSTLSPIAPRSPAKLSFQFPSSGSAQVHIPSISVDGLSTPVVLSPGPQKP
The settings on record: protein: recombinant; tags: N-terminal GST; dsDNA, one strand shown. An outline of the steps:
as §1

A further assay addresses T3, GABPA (Homo sapiens, UniProt Q06546 1-454).
T3 sequence: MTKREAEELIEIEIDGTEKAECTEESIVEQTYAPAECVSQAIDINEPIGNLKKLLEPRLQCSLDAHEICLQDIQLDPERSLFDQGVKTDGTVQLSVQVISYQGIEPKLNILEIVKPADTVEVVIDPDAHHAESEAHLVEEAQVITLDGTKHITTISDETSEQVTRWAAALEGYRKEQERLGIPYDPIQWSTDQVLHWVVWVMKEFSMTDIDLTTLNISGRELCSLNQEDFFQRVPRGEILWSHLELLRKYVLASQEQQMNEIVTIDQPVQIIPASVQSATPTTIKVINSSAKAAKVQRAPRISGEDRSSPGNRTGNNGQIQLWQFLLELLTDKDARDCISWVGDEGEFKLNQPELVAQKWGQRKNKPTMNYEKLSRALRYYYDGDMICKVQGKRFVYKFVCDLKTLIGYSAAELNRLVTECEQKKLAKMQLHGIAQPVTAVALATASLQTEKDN
The settings on record: protein: recombinant; tags: N-terminal GST; dsDNA, one strand shown. A digest of the protocol: as §1

For a further assay, the target named is T4, ERG (Homo sapiens, UniProt P11308 1-479).
T4 sequence: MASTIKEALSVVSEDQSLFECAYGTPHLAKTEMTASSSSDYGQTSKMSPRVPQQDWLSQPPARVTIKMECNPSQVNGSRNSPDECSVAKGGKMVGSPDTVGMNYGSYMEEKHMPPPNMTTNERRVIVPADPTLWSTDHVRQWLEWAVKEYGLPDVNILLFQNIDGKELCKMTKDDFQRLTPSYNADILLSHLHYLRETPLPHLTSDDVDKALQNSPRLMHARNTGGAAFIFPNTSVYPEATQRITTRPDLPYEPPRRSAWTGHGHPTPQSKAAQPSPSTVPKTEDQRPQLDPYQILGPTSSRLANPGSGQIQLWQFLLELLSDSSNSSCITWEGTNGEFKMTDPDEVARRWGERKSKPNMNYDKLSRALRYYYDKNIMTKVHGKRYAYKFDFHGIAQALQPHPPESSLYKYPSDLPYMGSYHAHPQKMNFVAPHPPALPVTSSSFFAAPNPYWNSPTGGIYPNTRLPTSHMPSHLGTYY
The settings on record: protein: recombinant; tags: N-terminal GST; dsDNA, one strand shown. A digest of the protocol:
as §1

The next assay has as its target ELF1 (Homo sapiens, UniProt P32519 1-619). The following applies: protein: recombinant; tags: N-terminal GST; dsDNA, one strand shown. An outline of the steps:
as §1

The target in the next assay is T5, EHF (Homo sapiens, UniProt Q9NZC4 1-300).
T5 sequence: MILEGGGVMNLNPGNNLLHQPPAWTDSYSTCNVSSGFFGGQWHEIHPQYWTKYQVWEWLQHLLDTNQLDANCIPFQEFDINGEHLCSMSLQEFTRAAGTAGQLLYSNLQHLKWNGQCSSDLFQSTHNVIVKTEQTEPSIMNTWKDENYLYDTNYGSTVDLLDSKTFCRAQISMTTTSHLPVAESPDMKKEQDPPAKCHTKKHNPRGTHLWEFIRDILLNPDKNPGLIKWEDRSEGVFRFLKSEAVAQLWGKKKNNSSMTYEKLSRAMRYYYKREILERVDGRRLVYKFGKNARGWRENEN
The following applies: protein: recombinant; tags: N-terminal GST; dsDNA, one strand shown. A digest of the protocol: as §1

A further assay addresses SPI1 (Homo sapiens, UniProt P17947 1-270). The following applies: protein: recombinant; tags: N-terminal GST; dsDNA, one strand shown. An outline of the steps:
as §1

Another assay addresses SPIB (Homo sapiens, UniProt Q01892 1-262). The following applies: protein: recombinant; tags: N-terminal GST; dsDNA, one strand shown. An outline of the steps:
as §1

A further assay deals with T6, ELK3 (Homo sapiens, UniProt P41970 1-407).
T6 sequence: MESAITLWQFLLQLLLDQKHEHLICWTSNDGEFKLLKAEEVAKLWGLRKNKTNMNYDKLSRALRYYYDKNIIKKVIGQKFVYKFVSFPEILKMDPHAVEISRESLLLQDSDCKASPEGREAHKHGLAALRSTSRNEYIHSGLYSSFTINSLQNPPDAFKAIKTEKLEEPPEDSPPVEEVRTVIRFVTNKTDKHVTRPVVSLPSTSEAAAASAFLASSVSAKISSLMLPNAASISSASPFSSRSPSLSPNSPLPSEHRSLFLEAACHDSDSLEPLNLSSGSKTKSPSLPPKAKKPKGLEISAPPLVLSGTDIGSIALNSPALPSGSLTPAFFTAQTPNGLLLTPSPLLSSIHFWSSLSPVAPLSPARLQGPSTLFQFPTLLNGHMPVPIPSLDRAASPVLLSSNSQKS
The settings on record: protein: recombinant; tags: N-terminal GST; dsDNA, one strand shown. A digest of the protocol: as §1

The next assay concerns the target T7, FEV (Homo sapiens, UniProt Q99581 1-238).
T7 sequence: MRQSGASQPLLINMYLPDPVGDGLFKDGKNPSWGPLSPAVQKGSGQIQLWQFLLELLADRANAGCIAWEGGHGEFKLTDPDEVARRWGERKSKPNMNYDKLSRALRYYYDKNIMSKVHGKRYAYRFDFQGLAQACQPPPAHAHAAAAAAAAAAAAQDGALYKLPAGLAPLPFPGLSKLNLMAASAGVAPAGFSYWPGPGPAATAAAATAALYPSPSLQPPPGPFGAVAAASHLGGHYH
The following applies: protein: recombinant; tags: N-terminal GST; dsDNA, one strand shown. A digest of the protocol: as §1

Another assay addresses ETV5 (Homo sapiens, UniProt P41161 1-510). The following applies: protein: recombinant; tags: N-terminal GST; dsDNA, one strand shown. An outline of the steps:
as §1

The target in the next assay is HSF1 (Homo sapiens, UniProt Q00613 1-529). The settings on record: protein: recombinant; tags: N-terminal GST; chain copies: 3; dsDNA, one strand shown. A digest of the protocol: as §1
HSF1, sequence (Q00613 whole entry): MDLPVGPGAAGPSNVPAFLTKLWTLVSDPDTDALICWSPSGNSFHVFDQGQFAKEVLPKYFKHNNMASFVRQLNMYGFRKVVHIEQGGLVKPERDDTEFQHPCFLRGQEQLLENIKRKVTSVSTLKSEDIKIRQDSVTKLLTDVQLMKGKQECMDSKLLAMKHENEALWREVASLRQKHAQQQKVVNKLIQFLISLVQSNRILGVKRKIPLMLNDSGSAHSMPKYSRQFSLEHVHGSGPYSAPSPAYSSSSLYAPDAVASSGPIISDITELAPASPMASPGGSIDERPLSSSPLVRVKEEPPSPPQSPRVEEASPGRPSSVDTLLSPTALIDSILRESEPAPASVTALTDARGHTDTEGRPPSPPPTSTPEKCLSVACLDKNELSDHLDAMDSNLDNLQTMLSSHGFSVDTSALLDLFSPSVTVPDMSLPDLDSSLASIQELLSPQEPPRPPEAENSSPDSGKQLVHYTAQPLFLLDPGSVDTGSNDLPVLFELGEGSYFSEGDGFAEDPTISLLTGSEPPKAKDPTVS
The target in another assay is T8, SPIC (Homo sapiens, UniProt Q8N5J4 1-248).
T8 sequence: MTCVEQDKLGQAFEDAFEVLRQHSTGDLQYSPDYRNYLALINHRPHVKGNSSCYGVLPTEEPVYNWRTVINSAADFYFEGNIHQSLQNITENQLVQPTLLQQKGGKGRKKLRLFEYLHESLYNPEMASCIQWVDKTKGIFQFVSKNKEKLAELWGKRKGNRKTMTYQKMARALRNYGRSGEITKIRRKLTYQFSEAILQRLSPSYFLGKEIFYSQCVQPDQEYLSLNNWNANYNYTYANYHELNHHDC
The settings on record: protein: recombinant; tags: N-terminal GST; dsDNA, one strand shown. A digest of the protocol:
as §1

The next assay has as its target ELF4 (Homo sapiens, UniProt Q99607 1-663). The following applies: protein: recombinant; tags: N-terminal GST; dsDNA, one strand shown. An outline of the steps: as §1
A further assay concerns the target T9, ELK4 (Homo sapiens, UniProt P28324-2 1-405).
T9 sequence: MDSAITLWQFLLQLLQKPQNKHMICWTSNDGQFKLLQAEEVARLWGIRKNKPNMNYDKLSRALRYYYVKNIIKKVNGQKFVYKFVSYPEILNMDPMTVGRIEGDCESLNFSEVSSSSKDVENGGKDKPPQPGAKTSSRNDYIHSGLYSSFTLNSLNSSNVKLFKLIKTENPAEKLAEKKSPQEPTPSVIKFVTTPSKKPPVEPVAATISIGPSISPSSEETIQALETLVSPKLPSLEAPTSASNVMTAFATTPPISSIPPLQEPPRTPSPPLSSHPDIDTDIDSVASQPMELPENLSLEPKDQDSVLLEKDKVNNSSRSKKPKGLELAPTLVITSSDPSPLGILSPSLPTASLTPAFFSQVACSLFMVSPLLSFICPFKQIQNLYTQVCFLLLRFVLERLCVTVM
The settings on record: protein: recombinant; tags: N-terminal GST; dsDNA, one strand shown. A digest of the protocol: as §1

Another assay has as its target T10, ETV2 (Homo sapiens, UniProt O00321 1-342).
T10 sequence: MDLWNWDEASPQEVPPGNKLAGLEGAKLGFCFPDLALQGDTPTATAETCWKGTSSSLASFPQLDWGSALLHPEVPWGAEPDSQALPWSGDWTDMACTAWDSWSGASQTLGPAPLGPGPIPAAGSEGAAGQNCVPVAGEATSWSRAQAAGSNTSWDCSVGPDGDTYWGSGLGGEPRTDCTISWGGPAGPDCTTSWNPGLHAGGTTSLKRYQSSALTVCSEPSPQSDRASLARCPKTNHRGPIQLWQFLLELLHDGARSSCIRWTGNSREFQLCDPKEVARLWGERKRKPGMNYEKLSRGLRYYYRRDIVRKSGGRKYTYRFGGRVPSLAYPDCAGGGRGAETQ
The following applies: protein: recombinant; tags: N-terminal GST; dsDNA, one strand shown. An outline of the steps:
as §1

The target of another assay is T11, ELF3 (Homo sapiens, UniProt P78545 1-371).
T11 sequence: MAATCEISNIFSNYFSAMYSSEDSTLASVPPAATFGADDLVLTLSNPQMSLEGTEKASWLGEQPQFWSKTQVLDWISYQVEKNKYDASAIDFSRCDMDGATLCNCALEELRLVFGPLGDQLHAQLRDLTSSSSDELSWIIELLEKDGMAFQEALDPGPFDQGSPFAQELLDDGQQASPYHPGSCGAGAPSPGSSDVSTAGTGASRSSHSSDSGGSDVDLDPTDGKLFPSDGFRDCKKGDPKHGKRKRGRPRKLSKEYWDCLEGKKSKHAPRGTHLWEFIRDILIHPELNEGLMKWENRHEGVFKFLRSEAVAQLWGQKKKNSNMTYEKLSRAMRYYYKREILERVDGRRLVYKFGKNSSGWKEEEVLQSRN
The following applies: protein: recombinant; tags: N-terminal GST; dsDNA, one strand shown. An outline of the steps:
as §1

A further assay deals with CRX (Homo sapiens, UniProt O43186 1-299). The following applies: protein: recombinant; tags: N-terminal GST; dsDNA, one strand shown. An outline of the steps: as §1
CRX, sequence (O43186 whole entry): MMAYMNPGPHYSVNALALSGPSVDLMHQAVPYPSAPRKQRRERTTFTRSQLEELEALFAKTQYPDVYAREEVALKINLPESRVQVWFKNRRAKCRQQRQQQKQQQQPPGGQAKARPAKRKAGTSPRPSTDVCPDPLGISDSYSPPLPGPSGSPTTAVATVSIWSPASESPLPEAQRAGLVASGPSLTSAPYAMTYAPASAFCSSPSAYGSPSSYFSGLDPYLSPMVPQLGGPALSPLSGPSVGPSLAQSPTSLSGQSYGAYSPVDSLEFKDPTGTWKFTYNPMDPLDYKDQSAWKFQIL
For the next assay, the target named is ETV1 (Homo sapiens, UniProt P50549 1-477). The following applies: protein: recombinant; tags: N-terminal GST; dsDNA, one strand shown. A digest of the protocol:
as §1

SPIB, sequence (Q01892 whole entry): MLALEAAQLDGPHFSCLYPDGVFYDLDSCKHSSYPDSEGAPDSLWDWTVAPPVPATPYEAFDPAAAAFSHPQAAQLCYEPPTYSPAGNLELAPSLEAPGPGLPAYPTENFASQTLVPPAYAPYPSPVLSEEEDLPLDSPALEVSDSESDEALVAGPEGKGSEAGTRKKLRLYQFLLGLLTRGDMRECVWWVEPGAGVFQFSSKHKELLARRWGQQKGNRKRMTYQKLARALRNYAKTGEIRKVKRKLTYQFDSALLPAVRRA
ELF4, sequence (Q99607 whole entry): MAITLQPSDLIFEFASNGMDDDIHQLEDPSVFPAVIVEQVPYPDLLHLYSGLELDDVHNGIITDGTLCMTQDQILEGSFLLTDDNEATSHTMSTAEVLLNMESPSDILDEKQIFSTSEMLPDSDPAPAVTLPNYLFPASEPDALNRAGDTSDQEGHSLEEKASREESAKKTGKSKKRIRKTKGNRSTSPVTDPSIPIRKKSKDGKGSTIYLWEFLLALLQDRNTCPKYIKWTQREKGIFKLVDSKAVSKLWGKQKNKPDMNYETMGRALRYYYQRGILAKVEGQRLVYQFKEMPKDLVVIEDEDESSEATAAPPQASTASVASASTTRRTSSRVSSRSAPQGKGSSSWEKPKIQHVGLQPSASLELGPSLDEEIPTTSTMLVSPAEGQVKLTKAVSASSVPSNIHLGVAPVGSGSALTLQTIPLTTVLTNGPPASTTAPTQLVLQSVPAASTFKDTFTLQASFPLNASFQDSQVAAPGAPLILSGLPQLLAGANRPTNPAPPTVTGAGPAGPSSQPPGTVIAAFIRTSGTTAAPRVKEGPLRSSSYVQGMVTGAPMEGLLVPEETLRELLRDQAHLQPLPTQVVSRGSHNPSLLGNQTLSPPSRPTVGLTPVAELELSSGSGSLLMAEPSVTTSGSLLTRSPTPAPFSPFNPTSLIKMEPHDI
ETV1, sequence (P50549 whole entry): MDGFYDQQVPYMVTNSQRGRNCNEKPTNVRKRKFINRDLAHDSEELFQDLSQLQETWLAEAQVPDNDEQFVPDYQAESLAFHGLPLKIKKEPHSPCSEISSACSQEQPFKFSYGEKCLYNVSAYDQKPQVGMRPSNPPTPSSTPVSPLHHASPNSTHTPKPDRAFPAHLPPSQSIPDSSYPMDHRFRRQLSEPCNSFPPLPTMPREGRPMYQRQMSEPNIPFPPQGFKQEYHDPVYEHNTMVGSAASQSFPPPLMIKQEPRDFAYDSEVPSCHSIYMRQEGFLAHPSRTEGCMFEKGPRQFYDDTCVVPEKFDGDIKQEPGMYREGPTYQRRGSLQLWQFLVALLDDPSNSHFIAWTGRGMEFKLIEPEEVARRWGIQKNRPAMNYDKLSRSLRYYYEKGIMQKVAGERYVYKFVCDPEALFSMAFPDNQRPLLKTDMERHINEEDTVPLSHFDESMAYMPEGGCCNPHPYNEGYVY
ELF1, sequence (P32519 whole entry): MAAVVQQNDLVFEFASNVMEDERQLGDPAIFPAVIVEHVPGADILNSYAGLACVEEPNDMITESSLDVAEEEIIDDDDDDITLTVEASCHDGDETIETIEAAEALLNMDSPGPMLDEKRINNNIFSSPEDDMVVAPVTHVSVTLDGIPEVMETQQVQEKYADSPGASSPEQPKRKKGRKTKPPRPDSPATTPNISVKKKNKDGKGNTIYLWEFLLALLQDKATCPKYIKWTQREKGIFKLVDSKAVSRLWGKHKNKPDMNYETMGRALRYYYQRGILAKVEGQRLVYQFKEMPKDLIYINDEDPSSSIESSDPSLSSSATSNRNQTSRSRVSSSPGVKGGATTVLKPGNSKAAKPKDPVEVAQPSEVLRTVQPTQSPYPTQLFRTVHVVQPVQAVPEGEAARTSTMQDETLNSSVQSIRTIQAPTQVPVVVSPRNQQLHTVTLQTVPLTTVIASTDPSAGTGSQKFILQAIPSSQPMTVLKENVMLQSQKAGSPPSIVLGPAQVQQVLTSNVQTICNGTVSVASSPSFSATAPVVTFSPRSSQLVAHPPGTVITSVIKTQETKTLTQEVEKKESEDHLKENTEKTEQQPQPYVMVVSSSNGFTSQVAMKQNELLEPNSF
ETV5, sequence (P41161 whole entry): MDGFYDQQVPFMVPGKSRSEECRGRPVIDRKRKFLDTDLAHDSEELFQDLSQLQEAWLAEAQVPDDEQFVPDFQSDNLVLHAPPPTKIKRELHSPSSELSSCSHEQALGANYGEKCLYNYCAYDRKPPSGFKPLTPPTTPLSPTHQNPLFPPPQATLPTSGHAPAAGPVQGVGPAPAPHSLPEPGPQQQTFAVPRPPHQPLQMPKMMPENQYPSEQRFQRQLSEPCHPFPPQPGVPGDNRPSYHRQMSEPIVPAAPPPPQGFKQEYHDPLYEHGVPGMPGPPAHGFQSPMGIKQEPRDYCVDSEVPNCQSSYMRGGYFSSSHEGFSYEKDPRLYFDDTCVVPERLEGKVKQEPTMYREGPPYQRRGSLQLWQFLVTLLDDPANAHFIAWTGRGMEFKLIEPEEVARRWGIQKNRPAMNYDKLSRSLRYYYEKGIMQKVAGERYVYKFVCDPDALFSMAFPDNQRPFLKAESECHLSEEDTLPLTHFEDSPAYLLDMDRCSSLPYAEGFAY

For AATCGC, the binding signal is 1.12 fold enrichment (6-mer frequency, TF over GST control) in the assay with FLI1; 1.09 fold enrichment (6-mer frequency, TF over GST control) with ELK1; 1.14 fold enrichment (6-mer frequency, TF over GST control) in the assay with GABPA; 1.07 fold enrichment (6-mer frequency, TF over GST control) with ERG; 1.13 fold enrichment (6-mer frequency, TF over GST control) in the assay with ELF1; 1.16 fold enrichment (6-mer frequency, TF over GST control) in the assay with EHF. Also, the binding signal with SPI1 was 1.05 fold enrichment (6-mer frequency, TF over GST control); with SPIB, 1.08 fold enrichment (6-mer frequency, TF over GST control); in the assay with ELK3 it was 1.16 fold enrichment (6-mer frequency, TF over GST control); with FEV it was 1.08 fold enrichment (6-mer frequency, TF over GST control); with ETV5, 1.03 fold enrichment (6-mer frequency, TF over GST control); with HSF1, 1.3 fold enrichment (6-mer frequency, TF over GST control). Further, the binding signal with SPIC was 1.08 fold enrichment (6-mer frequency, TF over GST control); in the assay with ELF4, 1.14 fold enrichment (6-mer frequency, TF over GST control); with ELK4, 1.08 fold enrichment (6-mer frequency, TF over GST control); with ETV2 it was 1.04 fold enrichment (6-mer frequency, TF over GST control); with ELF3, 1.08 fold enrichment (6-mer frequency, TF over GST control); in the assay with CRX, 1.62 fold enrichment (6-mer frequency, TF over GST control). The binding signal with ETV1 is 1.15 fold enrichment (6-mer frequency, TF over GST control).
